Assay results from PubChem BioAssay (NCI).
Several values for one entry are separate records, joined by “and”; a condition that tells them apart may be missing. Identical values can stand only once. Compounds without any hit were thinned out: in the full panel of roughly 83,000, 20% have a hit.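 Cells were grown in 96-well plates and exposed to the test compound at a single concentration for 48 hours; results are reported as percent growth, with values below 10 considered active.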 Activity calls are given as the source filed them.

What follows are compounds tested on UACC-62 melanoma (assay: NCI-60 one-dose screen, 48 h (100 = growth as untreated, 0 = no growth, -100 = all killed)). Details: 10 µM unless noted.
With Cc1coc2c1C(OC(=O)C(C)C)C1(C)C(C)CCC(O)C1C2=O (centres undefined) the growth was 39% [100 µM] (inactive) and 18.7% [100 µM] (inactive). With O=C1c2ccccc2-c2c1c1ccccc1c(=O)n2-c1cccnc1 the growth was 35.8% [100 µM] (inactive) and 0.376% [100 µM] (active). In the case of OCc1ccccc1OC1OC(CO)C(O)C(O)C1O (centres undefined), the growth is reported as 85.4% [100 µM] (inactive) and 95.9% [100 µM] (inactive). Cc1ccc(/C=N/Nc2ccccn2)s1 was tested, and the growth was 74.5% [100 µM] (inactive) and 87.7% [100 µM] (inactive). COC(=O)C(=O)C(C(=O)C(=O)Nc1ccccc1OC)c1nc2ccc([N+](=O)[O-])cc2[nH]c1=O (centres undefined) was tested, and the growth was 41.9% [100 µM] (inactive) and 22.7% [100 µM] (inactive). With CCC/C(Cl)=N/OC(=O)Nc1cccc(F)c1 the growth was -86.8% [100 µM] (active) and -100% [100 µM] (active).

What follows are compounds tested on TK-10 renal in the same assay as above. Details: 10 µM unless noted.
For CC1=CC(=O)c2ccc(C)cc2C1=O, the growth was -100% [100 µM] (active). CN(C)c1ccc(/C=N/n2c(-c3ccccc3)nc3ccccc3c2=O)cc1 was tested, and the growth was 101% [100 µM] (inactive) and 30.4% [100 µM] (inactive). For NC(Cc1ccc(S(=O)(=O)O)cc1)C(=O)NC(Cc1ccc(S(=O)(=O)O)cc1)C(=O)NC(Cc1ccc(S(=O)(=O)O)cc1)C(=O)NC(Cc1ccc(S(=O)(=O)O)cc1)C(=O)O (centres undefined), the growth was 102% [100 µM] (inactive) and 111% [100 µM] (inactive). In the case of CC1CC(C(=O)OC2OC(COC3OC(CO)C(OC4OC(C)C(O)C(O)C4O)C(O)C3O)C(O)C(O)C2O)C2CCC3(C)C(=CCC4(C)C3CCC3C(C)(CO)C(O)C(O)CC34C)C2C1C (centres undefined), the growth is reported as -65.8% [100 µM] (active) and -100% [100 µM] (active). CC(=N/N=C/c1ccccn1)/C(C)=N/N=C(C)/C(C)=N/N=C(C)/C(C)=N/N=C(C)/C(C)=N\N=C\c1ccccn1 was tested, and the growth was 99.9% [100 µM] (inactive) and 81.3% [100 µM] (inactive). With C=CCn1c2c(c3ccccc3c1=O)C(=O)c1ccccc1-2 the growth was 47.5% [100 µM] (inactive) and -35.9% [100 µM] (active). With C=C1CC2(C)CCC(OC(=O)C3(C)OC3C)C(C)(OC(C)=O)C2CC1=C(C)C (centres undefined) the growth was 89.2% [100 µM] (inactive) and 49.5% [100 µM] (inactive). For COc1ccc(-c2coc3c4c(ccc3c2=O)OCO4)cc1OC, the growth was 54.4% [100 µM] (inactive) and 6.05% [100 µM] (active). In the case of CCCCCCCCCC(=O)CC(=O)c1c(O)cc(O)cc1O, the growth is reported as -1.86% [75 µM] (active) and 10% [75 µM] (inactive). For N#Cc1n[nH]n(-c2ccccc2)c1=O, the growth was 115% [100 µM] (inactive) and 107% [100 µM] (inactive). With COC(=O)C1CCC(=O)N1CN(C(C)=O)c1cccc(O)c1 (centres undefined) the growth was 77.3% [100 µM] (inactive) and 106% [100 µM] (inactive). With N/N=C(\C(=O)Nc1ccc([N+](=O)[O-])cc1)C(C1=Nc2cc([N+](=O)[O-])ccc2NC1)[N+](=O)[O-] (centres undefined) the growth was 117% [100 µM] (inactive) and 4.46% [100 µM] (active). With CC(C)=CCc1cc(C2COc3cc4c(c(O)c3C2=O)C=CC(C)(C)O4)c(O)cc1O (centres undefined) the growth was -14.3% [100 µM] (active) and -100% [100 µM] (active). For COc1ccc(C2c3cc4c(c(OC)c3CC3OCC(=O)C32)OCO4)cc1OC (centres undefined), the growth was 46.4% [100 µM] (inactive) and -11% [100 µM] (active). O=C1NC(N/N=C\c2ccccc2)=N/C1=C/c1ccc(Cl)cc1 was tested, and the growth was -70.8% [100 µM] (active) and 57.9% [100 µM] (inactive). In the case of C=C1C(=O)O[C@@H]2C[C@@]3(C)CC(=O)C=C(C)[C@@H]3C[C@H]12, the growth is reported as -87.6% [100 µM] (active) and -78.7% [100 µM] (active). In the case of Cc1cc(N(CCC#N)CCC#N)ccc1/C=N/NC(=O)c1cc(Cl)ccc1O, the growth is reported as 76.6% [100 µM] (inactive) and 12.3% [100 µM] (inactive). For COC(=O)C(C(=O)C(=O)NC1Nc2ccc(C)cc2S1)c1nc2ccc(Cl)cc2[nH]c1=O (centres undefined), the growth was 113% [100 µM] (inactive) and 71.4% [100 µM] (inactive). O=C(O)c1n[nH]nc1Cl was tested, and the growth was 98.7% [100 µM] (inactive) and 107% [100 µM] (inactive). With CC1CC(=O)N(N(C)C)C2(C#N)C(=O)N=C(N)C12C#N (centres undefined) the growth was -31.9% [100 µM] (active) and -94.2% [100 µM] (active). In the case of COC(=O)C1=CO[C@@H](OC2OC(CO)C(O)C(O)C2O)[C@H]2[C@@H](C)[C@@H](O)[C@@H](O)[C@@H]12 (some centres undefined), the growth is reported as 102% [100 µM] (inactive) and 98% [100 µM] (inactive). Cc1ccc(/C=N/Nc2cnccn2)s1 was tested, and the growth was 116% [100 µM] (inactive) and 93% [100 µM] (inactive). In the case of N#C/C=C1\C=CC(O)C(O)C1OC1OC(CO)C(O)C(O)C1O (centres undefined), the growth is reported as 97.1% [100 µM] (inactive) and 93.8% [100 µM] (inactive). With COc1c(OC)c(OC)c2c(c1OC)c(=O)c1ccccc1n2C the growth was 87.4% [100 µM] (inactive) and 35% [100 µM] (inactive). With COC(=O)C(=O)C(C(=O)C(=O)Nc1nc2ccc(C)cc2s1)c1nc2ccc([N+](=O)[O-])cc2[nH]c1=O (centres undefined) the growth was 115% [100 µM] (inactive) and 75.4% [100 µM] (inactive). For Cc1ccc(F)cc1NC(=O)O/N=C(\Cl)C(C)C, the growth was 65.6% [100 µM] (inactive) and 72.9% [100 µM] (inactive). For COc1cc2c3cc1Oc1c(OC)c(OC)cc4c1C(Cc1ccc(O)c(c1)-c1cc(ccc1OC)CC3N(C)CC2)N(C)CC4 (centres undefined), the growth was -41.8% [100 µM] (active) and -97% [100 µM] (active). With CCCCCCSC[C@H](OC(C)=O)[C@@H](OC(C)=O)[C@@H](OC(C)=O)[C@@H](COC(C)=O)OC(C)=O the growth was 95.1% [100 µM] (inactive) and 101% [100 µM] (inactive). CC1CC2(OC2C)C(=O)OC2CCN(C)C/C=C(/COC(=O)C1(C)O)C2=O (centres undefined) was tested, and the growth was 97.2% [100 µM] (inactive) and 101% [100 µM] (inactive). For CCCCCCCCCCCCC/C=C/[C@H]1[C@@H](C(=O)OC)N1S(=O)c1ccc(C)cc1 (some centres undefined), the growth was 107% [100 µM] (inactive) and 52.5% [100 µM] (inactive). With CO/C(N)=C(\C#N)N=Cc1ccc2ccccc2c1 the growth was 12.8% [100 µM] (inactive) and -44.8% [100 µM] (active). For Cc1ccc(NC(=O)/C(Cc2cc(=O)oc3cc(O)ccc23)=N\NC(C)(C)C)cc1C, the growth was 103% [100 µM] (inactive) and 101% [100 µM] (inactive). Cc1coc2c1C(OC(=O)C(C)C)C1(C)C(C)CCC(O)C1C2=O (centres undefined) was tested, and the growth was 87.9% [100 µM] (inactive) and 63.5% [100 µM] (inactive). O=C1c2ccccc2-c2c1c1ccccc1c(=O)n2-c1cccnc1 was tested, and the growth was 59.8% [100 µM] (inactive) and -34% [100 µM] (active). OCc1ccccc1OC1OC(CO)C(O)C(O)C1O (centres undefined) was tested, and the growth was 97.4% [100 µM] (inactive) and 97.5% [100 µM] (inactive). With Cc1ccc(/C=N/Nc2ccccn2)s1 the growth was 147% [100 µM] (inactive) and 60.9% [100 µM] (inactive). COC(=O)C(=O)C(C(=O)C(=O)Nc1ccccc1OC)c1nc2ccc([N+](=O)[O-])cc2[nH]c1=O (centres undefined) was tested, and the growth was 121% [100 µM] (inactive) and 68% [100 µM] (inactive). In the case of CCC/C(Cl)=N/OC(=O)Nc1cccc(F)c1, the growth is reported as -100% [100 µM] (active).
